# Compounds with a hit are over-represented: about 19% of the library has one in this group of screens.
# ASM inhibitor: Inhibitors of Secretory Acid Sphingomyelinase (S-ASM): qHTS. Sphingomyelin phosphodiesterase (Homo sapiens), P17405. placental ASM, HMU-PC fluorogenic substrate, 60 min. Potency, µM (doses to about 57.5 µM), without a hit: at the top dose activity change, negative = inhibition, actives largely listed as inhibitors. 340,000 compounds, 0.006% hits. AID 504937, 2011; further: potency means the concentration at half of the fitted maximal effect
# Target sequence (P17405 47-631 limits assumed): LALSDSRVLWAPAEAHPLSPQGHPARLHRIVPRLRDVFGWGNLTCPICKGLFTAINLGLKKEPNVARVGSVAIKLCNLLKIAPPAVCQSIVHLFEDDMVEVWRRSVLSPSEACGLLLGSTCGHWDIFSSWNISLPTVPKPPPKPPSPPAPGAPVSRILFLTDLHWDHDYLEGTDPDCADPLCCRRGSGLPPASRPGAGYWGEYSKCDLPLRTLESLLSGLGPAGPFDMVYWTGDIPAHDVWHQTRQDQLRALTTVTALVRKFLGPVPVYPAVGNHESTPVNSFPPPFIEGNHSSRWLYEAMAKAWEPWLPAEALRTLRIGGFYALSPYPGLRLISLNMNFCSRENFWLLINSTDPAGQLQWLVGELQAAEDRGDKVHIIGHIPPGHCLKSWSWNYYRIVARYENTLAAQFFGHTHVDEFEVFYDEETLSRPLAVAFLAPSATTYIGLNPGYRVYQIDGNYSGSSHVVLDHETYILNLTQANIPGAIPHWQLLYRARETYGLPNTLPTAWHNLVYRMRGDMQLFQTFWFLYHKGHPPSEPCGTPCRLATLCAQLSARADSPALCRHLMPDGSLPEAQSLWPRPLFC
#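 qHTS format. ASM enzyme prepared from human placenta hydrolyses the fluorogenic substrate HMU-PC0 (9 uM final) over 60 min at 37 °C after a 10 min compound preincubation.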
# HepG2 viability: qHTS for Inhibitors of TGF-b: Cytotox Counterscreen; HepG2 CAGA-GFP viability, ATP luminescence, 18 h; Potency, µM (titrated, usually from 46.1 µM), without a hit: top-dose activity change, negative = cytotoxicity, actives largely listed as cytotoxic; 410,000 compounds, 0.76% hits; AID 588856, 2011; further: potency means the concentration at half of the fitted maximal effect
#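 HepG2 CAGA-GFP cells (1000/well, DMEM with 1% FBS) received compound, then TGF-beta at 500 pg/mL final, and were incubated 18 hours at 37 degrees C. Viability was read by CellTiter-Glo luminescence. Media-only wells were set as complete cell-killing and DMSO as no toxicity.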
# TGFb inhibitor: qHTS for Inhibitors of TGF-b; HepG2 CAGA-GFP TGF-b/SMAD3 reporter, GFP fluorescence, 18 h; TGF-beta stimulated, 500 pg/mL final; Potency, µM (top dose mostly 46.1 µM), for inactives: at the highest dose activity, negative = inhibition, most hits filed as inhibitors; 410,000 compounds, 1.2% hits; AID 588855, 2011; further: potency means the concentration at half of the fitted maximal effect; on the % scale 0 is the no-effect control and ±100 the full control effect; nearly all actives have a fitted effect of over 65% in size
#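 Per well, imaged GFP fluorescence of HEPG2 CAGA-GFP cells gives the signal; cells get compound, then TGF-beta (500 pg/mL final), 18 h at 37 degrees C; %Activity versus -TGF-beta and +DMSO controls.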
# IL1B secr inh: qHTS for Inhibitors of Inflammasome Signaling: IL-1-beta AlphaLISA Primary Screen; THP-1 LPS/ATP IL-1B secretion, AlphaLISA, 16 h; stronger effect = lower value; activity change, % at 57.5 µM; 360,000 compounds, 4.7% hits; AID 743279, 2014; in the data active means activity change below about -50%; inconclusive means mostly about -30% to -49%; further: on the % scale 0 is the no-effect control and ±100 the full control effect
#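 THP-1 cells pretreated 1 hr with compounds (up to 57.5 uM final), then stimulated with LPS (250 ng/mL final) plus ATP (1.25 mM final); secreted IL-1B measured by AlphaLISA after 16 hr, decreased signal indicating inhibition.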
# TDP1 cell CPT: qHTS for Inhibitors of human tyrosyl-DNA phosphodiesterase 1 (TDP1): qHTS in cells in presence of CPT. chicken DT40 Tdp1-/-;hTDP1 cells + 20 nM CPT, ATP luminescence, 48 h. Potency, µM (top dose mostly 46.2 µM), for inactives: at the top dose activity change, negative = growth inhibition, actives largely listed as inhibitors. 420,000 compounds, 12% hits; further: potency means the concentration at half of the fitted maximal effect; on the % scale 0 is the no-effect control and ±100 the full control effect; nearly all actives have a fitted effect of over 55% in size
#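 Chicken DT40 Tdp1-/- cells complemented with human TDP1, 400 cells/well, exposed to compounds plus 20 nM camptothecin for at least 48 h at 37 C; viability read as ATP content by CellTiter-Glo luminescence.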
# DT40 TDP1 no CPT: qHTS for Inhibitors of human tyrosyl-DNA phosphodiesterase 1 (TDP1): qHTS in cells in absence of CPT; DT40 Tdp1-/- hTDP1 cells, no CPT, ATP luminescence, 48 h; Potency, µM (top dose mostly 46.2 µM), for inactives: at the top dose activity change, negative = growth inhibition, actives largely listed as inhibitors; 420,000 compounds, 15% hits; further: potency means the concentration at half of the fitted maximal effect; on the % scale 0 is the no-effect control and ±100 the full control effect; nearly all actives have a fitted effect of over 55% in size
#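 Camptothecin absent (DMSO only). Human TDP1-complemented DT40 knockout cells, 400 cells/well, 37 °C for minimum 48 hr; ATP measured via CellTiter-Glo, 30 min dark incubation, luminescence.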
# Numbers without * were called inactive; i = inactive; ? = inconclusive; · = no result given; [ ] = dose if it differs, or a comment. Unless noted, the call rests on the fitted dose curve; in most records, active means well fitted curve in the direction sought with a large enough effect; inconclusive means small, poorly fitted or top-dose-only effect, or another doubt; inactive means no such curve, though single readings can be large; an effect the other way counts as inactive or inconclusive.
SMILES,ASM inhibitor,HepG2 viability,TGFb inhibitor,IL1B secr inh,TDP1 cell CPT,DT40 TDP1 no CPT
CC(Sc1nnc(-c2cccnc2)n1-c1ccccc1)C(=O)NCc1ccc2c(c1)OCO2 (stereo not drawn),6.5%,-2.3%,1.6%,2.2,-8.5%,-5.1%
CCCCN(C(C)=O)c1ccc2c(c1)C1CC2CCN1C(=O)OCc1ccccc1 (stereo not drawn),18.1%,-26.6%,12.6µM*,5.6,2.06µM*,3.66µM*
CCNC(=O)N1c2ccc(OCC)cc2C(C)=CC1(C)C,100.8%,-4.6%,-12.1%,-11.6,?,18.4µM*
COc1ccc(N2CCN(C(=O)CSc3nnc(-c4ccc5[nH]c(C)c(C)c5c4)o3)CC2)cc1,-2.6%,0.1%,5.6%,-10.3,?,-28.7%
COc1cccc2cc(-c3nc(Nc4cccc(C)c4)sc3C)c(=O)oc12,·,-40.3%,-19.0%,·,?,?
CC(C)CCNC(=O)COC(=O)/C=C/c1ccc2ccccc2n1,-1.7%,31.4%,-12.4%,-59.3*,?,?
O=C(CCn1c(=O)c2cccn2c2cccnc21)NCc1ccc(F)cc1,·,-1.2%,-33.0%,·,9.0%,-20.3%
CC(=O)C1=C(C)OC(N)=C(C#N)C1c1cccc([N+](=O)[O-])c1 (stereo not drawn),8.0%,-1.5%,4.0%,5.3,?,?
Cc1n(CC(=O)c2ccc(F)cc2)c2ccccc2[n+]1C,-0.9%,-15.7%,-15.9%,47.6,3.8%,-0.6%
CCCc1nc2ccc(C)cn2c1Cc1ccccc1C(F)(F)F,·,-58.5%,?,-14.2,?,?
COc1ccc(OCc2n(CC(=O)OC3CC(C)CCC3C(C)C)c3ccccc3[n+]2C)cc1 (stereo not drawn),-10.4%,14.1µM*,?,-57.5*,3.26µM*,2.31µM*
NC(=O)Nc1ccc(Cl)cc1,-1.7%,1.4%,0.3%,-1.4,-9.2%,-16.0%
Cc1ccccc1NC(=O)c1ccc2nc(N3CCOCC3)sc2c1,1.6%,0.4%,1.9%,-25.9,18.4µM*,14.6µM*
Cc1cc(C)cc(NS(=O)(=O)c2ccc3[nH]cc(C(=O)NC4CCCCC4)c(=O)c3c2)c1,·,11.2µM*,?,·,23.1µM*,16.4µM*
COc1ccc(C(=O)NCCc2c[nH]c3ccccc23)cc1,-2.3%,-1.8%,2.5%,-11.4,?,-18.1%
C[C@@H]1CN([C@@H](C)CO)C(=O)CCCn2nncc2CO[C@H]1CN(C)C,·,2.1%,22.4%,25.2,5.1%,-7.3%
CC(=O)c1cc(C(=O)N2CCc3c([nH]c4ccccc34)C2C2CCCCC2)[nH]n1 (stereo not drawn),5.2%,-30.7%,?,-0.9,-27.9%,?
CCOC(=O)C1=C(C)NC2=C(C(=O)c3ccccc32)C1c1cccnc1 (stereo not drawn),-4.4%,-0.6%,0.0%,-9.8,?,?
COc1ccc(NC(=O)C2CCN(c3cc(C)nc(-c4ccccc4)n3)CC2)cc1,-7.4%,-26.7%,-6.1%,-5.7,?,?
CCC(c1nnnn1-c1ccc2c(c1)OCCO2)N1CCN(c2cc(C)ccc2C)CC1 (stereo not drawn),·,·,·,7.3,?,?
COc1cc(/C=C2\SC(=S)N(NC(=O)c3ccccc3O)C2=O)ccc1O,?,-8.3%,8.1%,23.2,?,25.9µM*
Cc1cc(C)cc(-n2c(SC(C)C(=O)NCc3ccc4c(c3)OCO4)nc3ccccc3c2=O)c1 (stereo not drawn),-1.9%,9.2%,-1.7%,-14.3,13µM*,14.6µM*
OCCNc1ncnc2c1ncn2[C@H]1CN(Cc2ccncc2)C[C@@H](CO)O1,·,-2.9%,17.1%,-89.2*,-8.5%,2.2%

# Compound activity from PubChem.
